The record followed here is PubChem BioAssay (Tox21).

Results filed as inconclusive are left out. Values without a mark were called inactive. Active and inactive are the calls of the source. The call rests on the fitted dose curve; in most records, active means well fitted cell-killing curve with a large enough effect in the repeat runs; inconclusive means weak or mixed curves, or effect the other way; inactive means no such curve, though single readings can be large or run the other way.
On the % scale 0 is the no-effect control and ±100 the full control effect.

This test is described as follows: qHTS assay to identify small molecule agonists of the farnesoid-X-receptor (FXR) signaling pathway - cell viability counter screen (AID 743218). Further: nearly all actives have a fitted effect of over 45% in size. The note with it: FXR-bla HEK293T viability, CellTiter-Glo luminescence, 16 h; series mostly up to 62.6 µM; viability change, negative = cytotoxic: at the top concentration. An excerpt:
U.S. Tox21 Program National Center for Advancing Translational Sciences [NCATS] NIH Chemical Genomics Center [NCGC] U.S. Environmental Protection Agency [EPA] National Institutes of Environmental Health Sciences [NIEHS] National Toxicology Program [NTP] U.S. Food and Drug Administration [FDA] Tox21 Assay Overview: The farnesoid-X-receptor (FXR), a nuclear hormone receptor, is highly expressed in liver, intestine, kidney and adrenal cortex. Natural ligands of FXR are the bile acids (Cholic acid, Chenodeoxy cholic acid etc). FXR is an important regulator of diverse metabolic pathways, including the bile acid homeostasis, lipid and glucose metabolisms. FXR regulates the expression of target genes by binding either as a monomer or as a heterodimer with the retinoid X receptor (RXR). Numerous studies have reported that FXR exerts protective function during cholestasis, diabetes, liver regeneration, and cancer. To identify compounds that activate FXR signaling, GeneBLAzer FXR-UAS-bla HEK 293T cell line (Invitrogen, Carlsbad, CA) containing a beta-lactamase reporter gene under the control of a UAS response element was used to screen the Tox21 10K compound library. The cytotoxicity of the Tox21 compound library against the FXR-bla cell line was tested in parallel by measuring the cell viability using CellTiter-Glo assay in the same wells.
Tox21 Assay Protocol Summary: FXR-bla cells were dispensed at 5000 cells/5uL/well in 1536-well black wall/clear bottom plates using a Multidrop Combi (Thermo Fisher Scientific, Waltham, MA) dispenser. After the assay plates were incubated at 37 C and 5% CO2 for 5 h, 23 nL of compounds dissolved in DMSO, positive controls or DMSO only was transferred to the assay plate by a Pintool station (Kalypsys, San Diego, CA). The assay plates were incubated at 37C for 16 h. After 1 uL of LiveBLAzerTM B/G FRET substrate was added using a Bioraptr Flying Reagent Dispenser (FRD) workstation (Beckman Coulter, Indianapolis, IN), the plates were incubated at room temperature for 2 h, and fluorescence intensity was measured by an Envision plate reader (PerkinElmer, Shelton, CT). For cell viability readout that measures cytotoxicity, 4uL/well of CellTiter-Glo reagent was added into the assay plates using a Bioraptr FRD. After 30 min incubation at room temperature, the luminescence intensity in the plates was measured using a ViewLux plate reader (PerkinElmer).
Background: qHTS replaces the single test concentration by a dilution series.
`CCCCCCCCCCCCCCCC(=O)OC(C)C`: the call was inactive.
With `O=S(=O)(O)c1ccccc1`, the “viability change, negative = cytotoxic” value is 1.59%.
As to `CNC(=S)N(C)C`, the result was inactive.
In the case of `CC(C)OP(=O)(CP(=O)(OC(C)C)OC(C)C)OC(C)C`, the outcome was inactive.
As for `CC(=O)CC(C)(C)O`, the molecule was called inactive.
In the case of `O=c1[nH]cnc2[nH]ncc12`, the “viability change, negative = cytotoxic” value was 12.8% [at 81.1 µM].
Take `C[Si]1(C)O[Si](C)(C)O[Si](C)(C)O[Si](C)(C)O1`: the result was inactive.
With `CCOCC(=O)O`, the outcome was inactive.
Turning to `NCCNCCN`, the result was inactive.
Regarding `N#Cc1ccccc1`, the molecule was classed as inactive.
On the same count and under the same terms, to `C=CCCCCCCCCC(=O)O` belongs “inactive”.
`NCCN1CCNCC1`: the molecule was called inactive.
With `O=S(=O)(O)c1ccc(N=Nc2c(O)ccc3cc(S(=O)(=O)O)ccc23)cc1`, the call was inactive.
As to `CC(C)CC(=O)CC(C)CC(C)C` (stereo not given), the result was inactive.
On to `O=C(O)c1ccc(C(=O)O)c(C(=O)O)c1`, for which the result was inactive.
Consider `CCNc1ccccc1`, for which the molecule was called inactive.
As for `NCCCCCCN`, the molecule was called inactive.
On the same count and under the same terms, the result for `CN/C(=C\[N+](=O)[O-])NCCSCc1csc(CN(C)C)n1` reads “inactive”; that for `CCOCCOCCOCCO`, “inactive”.
On to `CN(C)CCOC(=O)COc1ccc(Cl)cc1`, for which the “viability change, negative = cytotoxic” value is -8.85%.
Consider `COCCOC(=O)c1ccccc1C(=O)OCCOC`, for which the “viability change, negative = cytotoxic” value was -4.99% [at 81.1 µM].
On to `COc1ccc(C)cc1N`, for which the call was inactive.
`CC(=O)OC1CC(C)OC(C)O1` (stereo not given): the molecule was classed as inactive.
On to `Cc1ccc([N+](=O)[O-])cc1S(=O)(=O)O`, for which the “viability change, negative = cytotoxic” value is 9.38%.
On to `N[C@H](Cc1c[nH]c2ccccc12)C(=O)O`, for which the molecule was called inactive.
As to `CC(C)(Oc1ccc(CCNC(=O)c2ccc(Cl)cc2)cc1)C(=O)O`, the “viability change, negative = cytotoxic” value was -6.1%.
`c1ccc2c(c1)Cc1ccccc1-2`: the molecule was classed as inactive.
As to `CCOC(=O)c1ccc(N)cc1`, the “viability change, negative = cytotoxic” value was -1.61%.
For `C=CCc1ccc(OC)c(OC)c1`, the “viability change, negative = cytotoxic” value was 3.74%.
Still for that read-out and setting: the result for `CC(=O)OCc1ccco1` reads -3.25%.
As for `O=C(O)c1ccccc1C(=O)O`, the “viability change, negative = cytotoxic” value is 17.5% [at 81.1 µM].
Take `c1ccc(Oc2ccccc2)cc1`: the molecule was classed as inactive.
Regarding `CC1(C)CC(N)CC(C)(CN)C1` (stereo not given), the result was inactive.
`CCNc1cccc(C)c1`: the molecule was called inactive.
Consider `COCCCN`, for which the outcome was inactive.
For `O=C(O)c1cc2ccccc2cc1O`, the result was inactive.
Regarding `C[C@]12CC[C@@H]3c4ccc(O)cc4CC[C@H]3[C@@H]1C[C@@H](O)[C@@H]2O`, the call was inactive.
On the same count and under the same terms, to `O=C(O)Cn1c(=O)n(Cc2ccc(Br)cc2F)c(=O)c2ccc(Cl)cc21` belongs “inactive”.
For the molecule `CC(C)CCCCCCCOC(=O)CCCCC(=O)OCCCCCCCC(C)C`, the call was inactive.
As to `OCc1ccccc1`, the molecule was called inactive.
